Data published in PubChem BioAssay AID1159580 (chemical genetic matrix, 2015).
In all, about 5,500 compounds went through this assay and about 2,000 (36%) were called active. Inconclusive results (about 18%) are left out. Cut-off read from the data, not from the text of the source: active = normalized growth mostly below about 0.91 (no sharp cut-off); inconclusive = no clear call, values can overlap the other calls; inactive = mostly above about 0.92. The list shows a part of the results.

Experiment: chemical genetic growth profiling, strain panel (AID 1159580);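 note: tested at 20 µM; growth read once vehicle control cultures reached saturation at 30 °C; 1 = growth at the plate median or of vehicle wells; lower values mean less growth of the strain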
Settings: S. cerevisiae deletion strains, growth OD

Measured: normalized growth

COC(=O)[C@]1(C)CC[C@]2(C)CC[C@]3(C)C4=CC=C5C(=CC(=O)C(O)=C5C)[C@]4(C)CC[C@@]3(C)[C@@H]2C1
inactive: locus YBR021W, strain FUR4, hits give low values 1.02 | locus YBR171W, strain sec66, hits give low values 0.949 | locus YCL029C, strain bik1, hits give low values 0.94 | locus YDL005C, strain med2, hits give low values 0.956 | locus YDL040C, strain nat1, hits give low values 0.996 | locus YDL185W, strain tfp1, hits give low values 0.91 | locus YDR101C, strain arx1, hits give low values 0.935 | locus YDR388W, hits give low values 0.96 | locus YER110C, hits give low values 0.986 | locus YGL078C, strain dbp3, hits give low values 0.944 | locus YGR252W, strain gcn5, hits give low values 0.932 | locus YHR079C, strain IRE1 (second series), hits give low values 0.977 | locus YHR094C, strain hxt1, hits give low values 0.965 | locus YHR200W, strain rpn10, hits give low values 0.929 | locus YIR030C, strain dcg1, hits give low values 0.961 | locus YJL168C, strain set2, hits give low values 0.968
active: locus YAL013W, strain DEP1, hits give low values 0.592 | locus YAL021C, strain ccr4, hits give low values 0.878 | locus YAL026C, strain drs2, hits give low values 0.592 | locus YAL030W, strain snc1, hits give low values 0.823 | locus YBL061C, strain skt5, hits give low values 0.635 | locus YBR009C, strain hhf1, hits give low values 0.691 | locus YBR023C, strain chs3, hits give low values 0.595 | locus YBR229C, strain ROT2, hits give low values 0.905 | locus YBR231C, strain swc5, hits give low values 0.503 | locus YBR279W, strain paf1, hits give low values 0.755 | locus YCL011C, strain gbp2, hits give low values 0.723 | locus YCL016C, strain dcc1, hits give low values 0.827 | locus YCL069W, strain vba3, hits give low values 0.775 | locus YCR088W, strain abp1, hits give low values 0.864 | locus YDL035C, strain GPR1, hits give low values 0.703 | locus YDL074C, strain BRE1, hits give low values 0.622 | locus YDL101C, strain DUN1, hits give low values 0.648 | locus YDL134C, strain PPH21, hits give low values 0.755 | locus YDL192W, strain arf1, hits give low values 0.889 | locus YDR001C, strain nth1, hits give low values 0.922 | locus YDR069C, strain doa4, hits give low values 0.514 | locus YDR137W, strain rgp1, hits give low values 0.693 | locus YDR150W, strain NUM1, hits give low values 0.835 | locus YDR159W, strain sac3, hits give low values 0.621 | locus YDR162C, strain NBP2, hits give low values 0.419 | locus YDR195W, strain ref2 1.24 [resistant] | locus YDR297W, strain sur2, hits give low values 0.646 | locus YDR318W, strain mcm21, hits give low values 0.852 | locus YDR334W, strain swr1, hits give low values 0.553 | locus YDR335W, strain msn5, hits give low values 0.733 | locus YDR392W, strain spt3, hits give low values 0.149 | locus YDR502C, strain sam2, hits give low values 0.878 | locus YEL003W, strain gim4, hits give low values 0.841 | locus YEL037C, strain rad23, hits give low values 0.814 | locus YEL061C, strain CIN8 (second series), hits give low values 0.784 | locus YEL061C, strain CIN8, hits give low values 0.76 | locus YER015W, strain faa2, hits give low values 0.687 | locus YER016W, strain bim1, hits give low values 0.78 | locus YER111C, strain swi4, hits give low values 0.573 | locus YER155C, strain BEM2 (second series), hits give low values 0.572 | locus YER155C, strain BEM2, hits give low values 0.846 | locus YER167W, strain BCK2, hits give low values 0.837 | locus YFR010W, strain ubp6, hits give low values 0.777 | locus YGL086W, strain mad1, hits give low values 0.921 | locus YGL167C, strain pmr1, hits give low values 0.881 | locus YGL173C, strain kem1, hits give low values 0.439 | locus YGL227W, strain vid30, hits give low values 0.879 | locus YGL240W, strain doc1, hits give low values 0.874 | locus YGL248W, strain PDE1, hits give low values 0.675 | locus YGL253W, strain hxk2, hits give low values 0.584 | locus YGR135W, strain pre9, hits give low values 0.843 | locus YHR013C, strain ard1, hits give low values 0.597 | locus YHR027C, strain rpn1, hits give low values 0.514 | locus YHR030C, strain SLT2, hits give low values 0.736 | locus YHR129C, strain ARP1, hits give low values 0.693 | locus YHR142W, strain chs7, hits give low values 0.488 | locus YIL066C, strain RNR3, hits give low values 0.523 | locus YIL073C, strain SPO22, hits give low values 0.531 | locus YIL125W, strain kgd1, hits give low values 0.892 | locus YJL092W, strain hpr5, hits give low values 0.836 | locus YJL095W, strain BCK1 (second series), hits give low values 0.615 | locus YJL095W, strain BCK1, hits give low values 0.634 | locus YJL115W, strain asf1, hits give low values 0.884 | locus YJL129C, strain trk1, hits give low values 0.625 | locus YJL134W, strain LCB3, hits give low values 0.921 | locus YJL154C, strain vps35, hits give low values 0.907 | locus YJL164C, strain tpk1, hits give low values 0.616 | locus YJL166W, strain qcr8, hits give low values 0.509 | locus YJL187C, strain SWE1 (second series), hits give low values 0.455
